This passage reports outcome results from PubChem BioAssay (EPA / NIEHS).

Structures are written as SMILES. The source made the active and inactive calls. Rule for the calls: active = hit-call score of the fitted dose curve at least 0.9, where 1 is the maximum; inactive = score below 0.9.

This assay can be described thus: ATG_M_61_CIS: Attagene CIS-FACTORIAL HepG2 Assay for M61 Transcription Factor (Internal Marker) (AID 2282937). The conditions noted are these: HepG2 Attagene CIS-FACTORIAL M61 internal marker reporter; actives raise or lower the signal. As to the method:
ATG_CIS is a cell-based, multiplexed-readout assay that uses HepG2, a human liver cell line, with measurements taken at 24 hours after chemical dosing in a 24-well plate.ATG_M_61_CIS is one of 52 assay component(s) measured or calculated from the ATG_CIS assay. It is designed to make measurements of mRNA induction, a form of inducible reporter, as detected with fluorescence intensity signals by Reverse transcription polymerase chain reaction (RT-PCR) and Capillary electrophoresis technology.Data from the assay component ATG_M_61_CIS was analyzed into 1 assay endpoint. This assay endpoint, ATG_M_61_CIS, was analyzed with bidirectional fitting relative to DMSO as the negative control and baseline of activity. Using a type of inducible reporter, measures of mRNA for gain or loss-of-signal activity can be used to understand the background control at the transcription factor-level as they relate to the gene . Furthermore, this assay endpoint can be referred to as a secondary readout, because this assay has produced multiple assay endpoints where this one serves a background control function. To generalize the intended target to other relatable targets, this assay endpoint is annotated to the background measurement intended target family, where the subfamily is internal marker.
Human liver HepG2 cells are transiently transfected with multiple reporter transcription units (MRTUs) in 6-well plates using FuGene 6 reagent (Roche; 3 ml FuGene/1 mg DNA). The MRTU constructs are regulated by a cis-regulating element (promoter). […] A major difference between the CIS and TRANS system is that in CIS activities of endogenous TFs are measured, whereas the TRANS assay evaluates changes in activities of exogenous, chimeric NR-Gal4 proteins. […] At the end of 24 hour incubation, total RNA was isolated using TriZol reagent (Invitrogen). The isolated RNA is then reverse-transcribed using oligo(dT) primer and Mo-MLV reverse transcriptase (Invitrogen) with DNAse I (Ambion) treatment for 30 min. The one-tenth of the produced cDNA was amplified by PCR using Taq DNA polymerase (Invitrogen) and two reporter sequence-specific primers. The PCR products were fluorescently labeled by primer extension with 6-arboxyfluorescein (6-FAM) 5'-labeled reporter sequence-specific primer (2 min at 95 C, 20 s at 68 C and 10 min at 72 C) and these products were digested with 5U of HpaI (New England Biolabs) for 2h at 37 C. The fragments were purified using Qiaquick PCR columns (Qiagen), analyzed on an ABI 3130xL genetic analyzer (Applied Biosystems) with peak positions identified by using a set of X-rhodamine (ROX)-labeled MapMarker1000 molecular weight standards (BioVentures). The raw capillary electrophoresis data was processed using Attagraph software (Attagene).
As to `CC/C(=C(\c1ccccc1)c1ccc(OCCN(C)C)cc1)c1ccccc1`, the result was inactive. For `N=C1N=C(N)c2ccccc21` the value was “inactive”. As for `CC(CCO)CC(C)(C)C` (stereo not given), the molecule was called inactive. `CCCCCCCCCCCCCC(=O)OCC`: the molecule was classed as inactive. For `C=CC(O)CCCCC` (stereo not given) the value was “inactive”; for `CCC(=O)OCC=Cc1ccccc1`, “inactive”; for `Cc1ccc(C(C)(C)O)cc1`, “inactive”. In the case of `c1ccc(OCCOc2ccccc2)cc1` it was “inactive”; in that of `CCCCCC1CCC(=O)O1` (stereo not given), “inactive”; in that of `CCCc1ccc(N)cc1`, “inactive”.

Regarding `O=S(=O)(O)c1cc(S(=O)(=O)O)c2c(N=Nc3ccccc3)c(O)ccc2c1`, the call was inactive.

`CCCCCCC(C)O` (stereo not given): the call was inactive.

Regarding `CCCCOCC(C)OCC(C)O` (stereo not given), the molecule was classed as inactive. Regarding `NC(N)=NC(N)=NCCc1ccccc1`, the molecule was called inactive. In the case of `Cc1ccncc1` it was “inactive”; in that of `CCCC(O)C(CC)CO` (stereo not given), “inactive”. Consider `C=CCOCC(O)CO` (stereo not given), for which the molecule was classed as inactive. In the case of `CCCCCCCCCC(=O)OCC` it was “inactive”; in that of `CCOc1ccc(NC(C)=O)cc1`, “inactive”. As for `CCC(C)(C)C1CCC(OC)CC1` (stereo not given), the result was inactive.

`CC(C)Cc1ccccc1`: the result was inactive. Regarding `CCO[Si](CC)(OCC)OCC`, the call was inactive. In the case of `CC12CCC(C1)C(C)(C)C2O` (stereo not given) it was “inactive”. Consider `CC1=CC[C@@H](C(C)(C)O)CC1`, for which the molecule was classed as inactive. For `OC[C@H]1O[C@@H](O[C@H]2[C@H](O)[C@@H](O)[C@H](O)O[C@@H]2CO)[C@H](O)[C@@H](O)[C@H]1O` the value was “inactive”; for `NC(=O)c1cccnc1`, “inactive”; for `C[N+](C)(C)CCO`, “inactive”.

As to `CN(C)CCC=C1c2ccccc2CCc2ccccc21`, the molecule was called inactive. For the molecule `Cc1cccc(C)c1`, the outcome was inactive. For `CCCO` the value was “inactive”; for `CC1=CC(O)CC(C)(C)C1` (stereo not given), “inactive”; for `CCCCC1CCCCC(=O)O1` (stereo not given), “inactive”. In the case of `CCOC(=O)CCCCCCCCC(=O)OCC` it was “inactive”; in that of `O=S1(=O)CC=CC1`, “inactive”; in that of `CCC(C)(CCCC(C)C)OC(C)=O` (stereo not given), “inactive”. In the case of `CCCC[N+](C)(CCCC)CCCC` it was “inactive”. As for `NC(=O)c1cnccn1`, the result was inactive. For `CC=CC(=O)C1=C(C)C=CCC1(C)C` the value was “inactive”; for `CCOC(=O)CC1(C)OCC(C)O1` (stereo not given), “inactive”. As to `Nc1cc([N+](=O)[O-])ccc1C(=O)O`, the result was inactive.
